Screening data as filed in PubChem BioAssay.
Most compounds without a hit are left out; they make up all but 4.2% or so of the library.
TIM10 inh = growth inhibitors of TIM10 yeast strain. S. cerevisiae TIM10 strain growth, BacTiter-Glo luminescence, 24 h. inhibition, % at 10 µM. hit rate 1.4% among 330,000. AID 463195;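 active = inhibition of 40% or more at the single tested concentration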;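 note: wild-type TIM10 isogenic control strain grown at permissive 25 °C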
NLRP3 yeast inh = blocks the NALP3 inflammasome reconstituted in yeast | inhibition, % at 10 µM | hit rate 0.39% among 330,000 | AID 2825 | Yeast reconstituted NLRP3/ASC/caspase-1, beta-gal luminescence, 24 h;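 active = inhibition of 50% or more; inactive = inhibition below 50%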
tim23-1 inh = inhibits growth of tim23-1 mutant yeast; S. cerevisiae tim23-1 growth, BacTiter-Glo luminescence, 24 h; inhibition, % at 20 µM; hit rate 1.3% among 330,000;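 active = growth inhibition of the mutant yeast at or above 50%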;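 note: temperature-sensitive mutant grown at 25 °C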
tim10-1 inh = inhibits growth of tim10-1 mutant yeast; S. cerevisiae tim10-1 ts strain growth, BacTiter-Glo, 24 h; inhibition, % at 20 µM; hit rate 2.2% among 330,000;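 active = inhibition of at least 40%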;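 note: mutant grown at 25 °C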
NALP1 yeast inh = blocks the NALP1 inflammasome reconstituted in yeast | S. cerevisiae NALP1/ASC/caspase-1 growth, X-gal OD620, 72 h | inhibition, % at 10 µM | hit rate 0.61% among 280,000 | AID 2071; in the data active = inhibition mostly above about 24%, no sharp cut-off; inactive = mostly below about 32%
V-ATPase pH = regulators of yeast V-ATPase proton transport; hit rate 0.37% among 350,000; S. cerevisiae, pHLuorin cytosolic pH fluorescence; AID 504577; response, % at 10 µM; in the data active = response mostly above about 7.3%, no sharp cut-off; inactive = mostly below about 5.4%; note: actives read high
tim10 confirm = confirmation of TIM10 yeast growth inhibitors. shares compounds with TIM10 inh. S. cerevisiae tim10 strain growth, BacTiter-Glo luminescence, 24 h. inhibition, % at 10 µM. hit rate 63% among 4,600;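 active = inhibition of yeast growth at or above a set limit in either of two replicates at 10 µM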; note: this counterscreen used the strain with wild-type TIM10
tim23-1 conf = tim23-1 yeast growth inhibition, confirmed. shares compounds with tim23-1 inh. S. cerevisiae tim23-1 growth, BacTiter-Glo luminescence, 24 h. inhibition, % at 20 µM. hit rate 83% among 4,400;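 active = inhibition above about 39% in either of two replicate wells at 20 µM, limit read from the data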;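 note: temperature-sensitive tim23-1 mutant grown at 25 °C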
Large screens that a line does not name were inactive (follow-up assays come after a bar, where shown).

Cc1ccc(-c2cc(-c3ccccc3Cl)[nH]n2)c(O)c1	TIM10 inh 51, tim23-1 inh 65 | tim10 confirm 65 | tim23-1 conf inactive
CCCCC(=O)Nc1cccc2c1C(=O)N(c1ccccc1)C2=O	TIM10 inh 43.3, tim23-1 inh 50.2 | tim10 confirm 39.8 | tim23-1 conf 51.7
O=C(CSCc1ccccc1)N/N=C/c1ccccc1OCc1ccccc1	none
Cc1ccc(-c2cc(-c3n[nH]c(=S)n3C)c3ccccc3n2)cc1	TIM10 inh 50, tim23-1 inh 52 | tim10 confirm 48 | tim23-1 conf 59
CCOC(=O)/C(C#N)=C/c1cc2ccc(C)cc2nc1Cl	TIM10 inh 42.1, tim23-1 inh 56.2 | tim10 confirm inactive | tim23-1 conf 63.5
COc1ccc(N=Cc2cc(Cc3ccccc3Cl)cc([N+](=O)[O-])c2O)cc1OC	TIM10 inh 60.2, tim23-1 inh 80.4 | tim10 confirm 48.1 | tim23-1 conf inactive
CCc1ccc(CN(C)C(=O)c2cc(COc3ccc(-n4cncn4)cc3)on2)cc1	TIM10 inh 56, tim23-1 inh 54 | tim10 confirm 46 | tim23-1 conf 52
COn1c(=O)c(-c2cccs2)[n+]([O-])c2ccccc21	TIM10 inh 43.4, tim23-1 inh 51.5 | tim10 confirm inactive | tim23-1 conf 63.7
Cc1cc(C)nc(SCc2ccc(C(=O)N/N=C/c3cccc(O)c3O)cc2)n1	TIM10 inh 56, tim23-1 inh 60 | tim10 confirm 47 | tim23-1 conf 56
CCN1C(=O)/C(=C\c2ccncc2)SC1=S	TIM10 inh 51, tim23-1 inh 68 (no result: NALP1 yeast inh) | tim10 confirm 39 | tim23-1 conf inactive
CCOC(=O)c1cc(-c2ccncc2)nc2c1c(C)nn2C	TIM10 inh 45, tim23-1 inh 53 | tim10 confirm 41 | tim23-1 conf 51
CCC(=O)N1CCc2cc(Br)cc(S(=O)(=O)CCC(=O)NCC3CCCO3)c21 (configuration not stated)	none
CN(C)CCCN(C(=O)c1cccs1)c1nc2cc3c(cc2s1)OCO3	none
Cc1c(-c2ccc(Cl)cc2)oc(=O)c2c(N)n(-c3ccccc3)nc12	none
S=C(NCCSCc1ccccc1Cl)Nc1ccccc1	none (no result: NALP1 yeast inh)
CNC(=S)N/N=C(\C)c1ccc2c(c1)OCCO2	none
COc1ccc(O)c(-c2cc(-c3ccccc3Cl)[nH]n2)c1	TIM10 inh 50, tim23-1 inh 81 | tim10 confirm 57 | tim23-1 conf 72
Cc1cc(OCC(=O)NCCO)cc(C)c1Cl	none
COc1ccccc1N1CC(C)(C)C(=O)N(C(=O)c2ccc(Cl)cc2)C1=S	TIM10 inh 45.2, tim23-1 inh 51.5 | tim10 confirm 54.2 | tim23-1 conf 52.1
C=C1SC(Nc2c(C)cc(C)cc2C)=NC12CCCCC2	TIM10 inh 44.7, tim23-1 inh 64.6 | tim10 confirm 39.1 | tim23-1 conf 62.9
COc1ccc(Br)cc1CNCC1CCCO1 (configuration not stated)	none
C(=N\Nc1nc2ccccc2[nH]1)/c1cccc2cccnc12	TIM10 inh 67, tim23-1 inh 55 | tim10 confirm 55 | tim23-1 conf 48
O=C(COC(=O)C(O)c1ccccc1)NC12CC3CC(CC(C3)C1)C2 (configuration not stated)	none
COc1ccccc1[C@@]1(C)ON(c2ccccc2C(F)(F)F)C1=O	TIM10 inh 65.2, tim23-1 inh 63.1 (no result: NALP1 yeast inh) | tim10 confirm 54.6 | tim23-1 conf inactive
O=C(N/N=C/c1cc(Br)cc(Br)c1O)c1ccncc1	TIM10 inh 45.4, tim23-1 inh 64.7 (no result: V-ATPase pH) | tim10 confirm 51.2 | tim23-1 conf 65.2
COc1cc(/C=C/C(=O)c2ccc3c(c2)OCO3)cc(OC)c1OC	none (no result: NALP1 yeast inh)
CCC(O)(CC)C(=O)N/N=C/c1cc(Br)cc(Br)c1O	TIM10 inh 57.9, tim23-1 inh 66.9 | tim10 confirm 49.0 | tim23-1 conf 73.0
O=C(O)CN(Cc1ccccc1)S(=O)(=O)c1ccc2c(c1)OCCO2	none
Cc1cccc(OCC(=O)Nc2ncn[nH]2)c1C	none (no result: NALP1 yeast inh)
O=C(O)Cn1nc(-c2ccccc2)c2ccccc2c1=O	none
Cc1cccc(C(=O)Oc2ccc(/C=N/O)cc2)c1	TIM10 inh 41.7, tim23-1 inh 62.0 | tim10 confirm 32.4 | tim23-1 conf 50.2
CCCCNC(=S)Nc1cccc(C(C)=O)c1	none
O=Cc1ccccc1OCCOc1ccc([N+](=O)[O-])cc1	TIM10 inh 75.8, tim23-1 inh 58.4 | tim10 confirm 68.0 | tim23-1 conf 89.5
Cc1cc(C)n(-c2nc(NCCO)c3c4c(sc3n2)CCCC4)n1	none
S=c1[nH]nc(COc2ccccc2)n1/N=C/C=C/c1ccccc1	none
COCc1cc(=O)[nH]c(SCCS(=O)(=O)c2ccc(Cl)cc2Cl)n1	TIM10 inh 44, tim23-1 inh 58 | tim10 confirm 35 | tim23-1 conf inactive
NS(=O)(=O)c1ccc(CCNCc2ccccc2OCc2ccc(F)cc2)cc1	none
Cc1ccccc1OCCC(=O)Nc1ccccc1C(=O)NC1CC1	none (no result: NALP1 yeast inh)
CCOC(=O)N1CCC2(CC1)C(C#N)=C(N)Oc1c2sc2nc(C)cc(C)c12	TIM10 inh 51, tim23-1 inh 61 | tim10 confirm 36 | tim23-1 conf 51
CCc1cccc2c(C(=O)CCl)c[nH]c12	TIM10 inh 42, tim23-1 inh 54 | tim10 confirm inactive | tim23-1 conf 54
COc1cccc(NC(=O)N2CCN(c3nc(-c4cccc(OC)c4)cs3)CC2)c1	none (no result: NALP1 yeast inh)
CSC1=NC(=O)/C(=C\c2cccc3ccccc23)S1	TIM10 inh 41, tim23-1 inh 76 | tim10 confirm inactive | tim23-1 conf 51
Cc1nn(Cc2c(Cl)cccc2Cl)c(C)c1N	none
C[C@]12CC[C@H](O)CC1=CCC1C2CC[C@@]2(C)C1CC[C@@H]2NC(=O)[C@@H](N)Cc1ccccc1 (some centres not stated)	TIM10 inh 55, tim23-1 inh 58 (no result: NALP1 yeast inh) | tim10 confirm 60 | tim23-1 conf 55
Cc1ccc(-c2nc3cnccn3c2Nc2ccc3c(c2)OCO3)o1	none
COc1ccc(-n2c(NN)nc3sc4c(c3c2=O)CCCC4)cc1	TIM10 inh 49.3, tim23-1 inh 69.8 | tim10 confirm inactive | tim23-1 conf 62.4
NC(=S)N/N=C\c1ccccc1OCc1ccccc1	TIM10 inh 40.8, tim23-1 inh 53.2 | tim10 confirm inactive | tim23-1 conf inactive
Cc1cccc(NC(=O)Nc2ccc([N+](=O)[O-])cc2)n1	none
